SMN2 splice up: SMN2 splice variant enhancement; HEK293 SMN2-luciferase splicing reporter, luminescence, 30-36 h; Potency, µM (doses to about 46.1 µM), usual class: activators; 210,000 compounds, 2.8% hits; AID 1458; also: nearly all actives have a fitted effect of over 55% in size
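HEK293 cells carry an SMN2 […]–luciferase reporter in which exon 7 inclusion puts luciferase in frame. Cells were plated 10-12 h before compound addition, then incubated 30-36 h at 37C. ONE-Glo luminescence was read; sodium butyrate at 4.5 mM final served as control.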
ELG1 genotoxic: induces genotoxicity in HEK293T cells with luciferase-tagged ELG1; 330,000 compounds, 1.3% hits; HEK293T ELG1-luciferase reporter, luminescence, 16 h; Potency, µM (series often up to 46 µM), hits mostly activators; also: nearly all actives have a fitted effect of over 60% in size
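HEK293T cells expressing luciferase-tagged ELG1 were treated with compound or DMSO for 16 hr at 37°C. Luciferase activity was then read after 30 min with ONE-Glo at room temperature; rising signal flags genetic stress.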
Rab9 promoter act: activates the Rab9 promoter; Huh7 Rab9 promoter-luciferase reporter, luminescence, 24 h; Potency, µM (doses to about 9.22 µM), hits mostly activators; 320,000 compounds, 2.8% hits; also: nearly all actives have a fitted effect of over 60% in size
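Stable Rab9-luc Huh7, 1500 cells/well, 2 h settle; cmpd in DMSO, 24 h, 37 °C/5% CO2; luciferase reagent 10 min RT; luminescence.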
FLuc modulator: counter-screen for miR-21 project: firefly luciferase inhibitors or activators. P08659. purified FLuc, Km substrates, luminescence inhibition. Potency, µM (top dose mostly 57.5 µM), most hits filed as inhibitors. 360,000 compounds, 6.9% hits; also: nearly all actives have a fitted effect of over 55% in size
Target sequence (P08659 whole entry, looked up): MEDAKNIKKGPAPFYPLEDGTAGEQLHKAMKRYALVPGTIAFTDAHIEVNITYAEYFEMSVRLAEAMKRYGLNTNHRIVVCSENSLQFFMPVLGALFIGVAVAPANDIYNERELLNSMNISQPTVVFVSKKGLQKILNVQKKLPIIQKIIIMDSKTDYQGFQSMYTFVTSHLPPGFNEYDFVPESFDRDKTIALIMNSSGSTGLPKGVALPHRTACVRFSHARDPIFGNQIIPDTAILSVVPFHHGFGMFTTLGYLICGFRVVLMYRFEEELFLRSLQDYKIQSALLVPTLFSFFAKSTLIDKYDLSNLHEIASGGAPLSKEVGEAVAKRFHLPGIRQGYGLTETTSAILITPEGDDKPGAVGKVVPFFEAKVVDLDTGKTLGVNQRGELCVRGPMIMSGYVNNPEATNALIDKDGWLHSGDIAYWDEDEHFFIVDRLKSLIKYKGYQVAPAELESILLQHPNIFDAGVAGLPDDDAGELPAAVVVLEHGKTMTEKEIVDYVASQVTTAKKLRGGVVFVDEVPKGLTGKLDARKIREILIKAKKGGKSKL
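Purified P. pyralis luciferase, 10 nM final, with Km-level 10 uM D-luciferin and 10 uM ATP in 50 mM Tris acetate pH 7.5, 10 mM Mg acetate, 0.01% Tween-20, 0.05% BSA; 6-point qHTS titration about 60 µM downward; luminescence read.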
NPC1 promoter act: activates the NPC1 promoter; Huh7 NPC1 promoter luciferase reporter, 24 h; Potency, µM (titrated, usually from 9.22 µM), hits mostly activators; 320,000 compounds, 2.4% hits; also: nearly all actives have a fitted effect of over 60% in size
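Luciferase expression driven by the NPC1 promoter was measured in stably transfected Huh7 cells after a 24 h compound incubation, using a luciferase reagent and a luminescence read.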
Of the large screens only hits and unclear results are named; the others gave an inactive call. Hits are enriched below; roughly 7.5% of the tested compounds scored in any of these assays. Calls follow the shape of the dose curve; as a rule, active = well fitted curve in the direction sought with a large enough effect; inconclusive = small, poorly fitted or top-dose-only effect, or another doubt; inactive = no such curve, though single readings can be large; an effect the other way counts as inactive or inconclusive.

O=C1CCNc2ccc(-c3ccccc3)cc21	SMN2 splice up inconclusive, ELG1 genotoxic inconclusive, FLuc modulator 15µM, NPC1 promoter act inconclusive
CCN(CC)c1ccc(/C=N/NC(=O)c2ccoc2C)cc1	ELG1 genotoxic 0.73µM, Rab9 promoter act inconclusive, FLuc modulator 1.1µM, NPC1 promoter act 0.5µM (no result: SMN2 splice up)
COc1cc(/C=c2\sc3n(c2=O)CCCN=3)ccc1O	ELG1 genotoxic inconclusive, FLuc modulator inconclusive
Cc1ccc(C(=O)c2c3ccccc3[n+]([O-])n2CCO)cc1	none (no result: SMN2 splice up)
CN(C)c1ccc(/C=C/c2cccc[n+]2[O-])cc1	ELG1 genotoxic inconclusive, Rab9 promoter act 2.5µM, FLuc modulator 19µM, NPC1 promoter act inconclusive (no result: SMN2 splice up)
Cn1c(NC(=O)c2ccccc2NC(=O)C(C)(C)C)nc2ccccc21	FLuc modulator 27µM
O=C(NCCc1ccccc1)c1ccc([N+](=O)[O-])cc1	SMN2 splice up 11.2µM, ELG1 genotoxic inconclusive, Rab9 promoter act 0.447µM, FLuc modulator 3.01µM, NPC1 promoter act 0.398µM
COc1ccc(/C=N/N=C(\N)c2nonc2N)cc1OC	Rab9 promoter act inconclusive, FLuc modulator inconclusive, NPC1 promoter act inconclusive
COCCn1c(C)cc(C(=O)COC(=O)/C=C/c2ccc(OC)cc2OC)c1C	none (no result: SMN2 splice up, Rab9 promoter act, FLuc modulator, NPC1 promoter act)
Clc1ccc2[nH]cc(-c3nnnn3-c3ccccc3)c2c1	FLuc modulator 23.9µM
C=CCOC(=O)C1=C[C@H](c2ccc(Br)cc2)[C@@H](CCCO)[C@H](OCC)O1	none (no result: SMN2 splice up)
COc1ccc(F)cc1S(=O)(=O)Nc1cccc(-c2ccc(N3CCCCCC3)nn2)c1	FLuc modulator 9.53µM (no result: SMN2 splice up, ELG1 genotoxic, Rab9 promoter act, NPC1 promoter act)
c1cc(-c2noc(CCC3CCCC3)n2)ccn1	SMN2 splice up inconclusive, ELG1 genotoxic inconclusive, FLuc modulator inconclusive
C1OCOCO1	none (no result: ELG1 genotoxic, Rab9 promoter act, FLuc modulator, NPC1 promoter act)
Cc1cc(=O)oc2cc(OCC(=O)OCC(=O)Nc3ccc(C(N)=O)cc3)ccc12	FLuc modulator inconclusive (no result: SMN2 splice up)
COc1ccccc1C(=O)Nc1ccc2c(c1)CN(C(=O)CSC)CC2	FLuc modulator 23.9µM (no result: SMN2 splice up)
O=C(N/N=C\c1cccnc1)c1ccccc1O	ELG1 genotoxic inconclusive, Rab9 promoter act inconclusive, FLuc modulator 7.6µM (no result: SMN2 splice up)
Oc1cccc(/C=N/N=C/c2cccc(O)c2O)c1O	ELG1 genotoxic inconclusive, FLuc modulator 1.69µM (no result: SMN2 splice up)
Cc1ccc(S(=O)(=O)NC(C)c2ccccc2)cc1[N+](=O)[O-] (stereo not given)	none (no result: SMN2 splice up)
CCOc1ccc(C(=O)c2ccc(O)c(O)c2O)cc1	none (no result: ELG1 genotoxic, Rab9 promoter act, FLuc modulator, NPC1 promoter act)
CCOc1ccc(-c2nnc(SCC(=O)N3CCNC3=O)o2)cc1	ELG1 genotoxic inconclusive, Rab9 promoter act 2µM, FLuc modulator 5.36µM, NPC1 promoter act 2µM (no result: SMN2 splice up)
COc1cccc(OCc2nc(-c3ccc(Br)o3)no2)c1	FLuc modulator inconclusive
CNC(=O)c1cc2cccc(OC)c2oc1=O	none
Nc1cc(S(=O)(=O)Nc2ccc(Br)cc2)ccc1Cl	none (no result: SMN2 splice up)
O=C(CCC1COc2ccccc2O1)Nc1ccccn1 (stereo not given)	none
O=c1/c(=C/c2ccc([N+](=O)[O-])cc2)sc2n1CCCN=2	ELG1 genotoxic inconclusive, Rab9 promoter act 3.5µM, FLuc modulator inconclusive, NPC1 promoter act 2.8µM
COc1cc(OC)cc(C(=O)Nc2ccc([N+](=O)[O-])cn2)c1	none
CC1CCCN(c2nc3c(c(=O)n(C)c(=O)n3C)n2Cc2ccccc2)C1 (stereo not given)	none
O=C(Nc1nc2c(s1)CCCC2)c1ccc(N2C(=O)CCC2=O)cc1	ELG1 genotoxic inconclusive, Rab9 promoter act inconclusive, FLuc modulator 19µM, NPC1 promoter act inconclusive (no result: SMN2 splice up)
Cc1cccc(-n2c(-c3ccccc3)c[nH]c2=S)c1C	none (no result: SMN2 splice up)
C/C(=N/Nc1ccnc2cc(Cl)ccc12)c1ccc(O)cc1	FLuc modulator inconclusive (no result: SMN2 splice up)
Clc1nc2ccccc2cc1/C=N/Nc1nc2ccccc2[nH]1	SMN2 splice up 7.94µM, ELG1 genotoxic inconclusive, Rab9 promoter act 2.51µM, FLuc modulator 0.19µM, NPC1 promoter act 3.55µM
Cc1ccc(-c2cc(C(=O)N(C)Cc3cnn(C)c3C)c3cc(Br)ccc3n2)cc1	FLuc modulator 11µM
O=C(NCc1ccco1)c1cccc(NC(=O)c2ccccc2)c1	none
O=C(NCCc1ccc(Cl)cc1)c1cccc(NC2=NC3CS(=O)(=O)CC3S2)c1 (stereo not given)	FLuc modulator 16.9µM (no result: SMN2 splice up)
O=C(COC(=O)c1cccnc1Cl)NCCCc1ccccc1	none (no result: SMN2 splice up, FLuc modulator)
Cc1ccc(C2C(C(=O)c3cc4ccccc4o3)=C(O)C(=O)N2CCN2CCOCC2)o1 (stereo not given)	none
CCS(=O)(=O)c1ccc(N=Nc2ccc(O)c3ncccc23)c(OC)c1	FLuc modulator inconclusive

Assay outcomes as filed in PubChem BioAssay.
